# In PubChem BioAssay (NCI):
# The panel holds about 79,000 compounds, 15% with a hit somewhere; the sample as a whole holds those more often. Values without a mark were called inactive. The source made the active and inactive calls. Cut-off read from the data, not from the text of the source: active = growth inhibition above about 70%; inactive = the rest.
# Key:
# [1] = NCI Yeast Anticancer Drug Screen. Data for the rad52 strain (AID 147);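 note: 0% = growth of vehicle-treated control cultures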; settings: S. cerevisiae rad52 mutant growth inhibition, stronger effect = higher value
# In short: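 Vehicle-treated cultures served as the reference for growth inhibition of compound-exposed yeast bearing a DNA repair mutation.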
# [2] = NCI Yeast Anticancer Drug Screen. Data for the wt1 strain (AID 149);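 note: 0% = growth of vehicle-treated wt1 cultures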; settings: S. cerevisiae wt1 strain (SPY 50644) growth inhibition, stronger effect = higher value
# In short: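 Growth inhibition read against vehicle controls after compound exposure of the wt1 yeast strain.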
# [3] = NCI Yeast Anticancer Drug Screen. Data for the rad50EPP+ strain (AID 151);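 note: 0% = growth of vehicle-treated control cultures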; settings: S. cerevisiae rad50 mutant strain, stronger effect = higher value
# In short: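 In this screen, rad50EPP+ yeast were exposed to compounds. Growth inhibition was scored against vehicle-treated controls.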
# [4] = NCI Yeast Anticancer Drug Screen. Data for the mgt1 strain (AID 153); settings: S. cerevisiae mgt1 mutant growth inhibition, stronger effect = higher value
# In short: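 mgt1 strain exposed; growth vs vehicle control recorded as inhibition.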
# [5] = NCI Yeast Anticancer Drug Screen. Data for the rad50 strain (AID 155);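 note: 0% = growth of vehicle-only cultures of the same strain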; settings: S. cerevisiae rad50 strain growth inhibition, stronger effect = higher value
# In short: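 Readout: growth inhibition relative to vehicle-treated cultures. Compound exposure was carried out in a genetically defined yeast strain deficient in DNA damage repair.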
# [6] = NCI Yeast Anticancer Drug Screen. Data for the mec2-1 strain (AID 157); settings: S. cerevisiae mec2-1 strain, stronger effect = higher value
# In short: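 Vehicle-treated cultures served as reference for growth inhibition of compound-exposed mec2-1 yeast.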
# [7] = NCI Yeast Anticancer Drug Screen. Data for the rad14 strain (AID 159);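 note: 0% = growth of vehicle-treated control cultures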; settings: S. cerevisiae rad14 strain growth inhibition, stronger effect = higher value
# In short: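 Growth inhibition vs vehicle controls; genetically altered yeast strain (DNA damage repair defect) treated with test compounds.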
# [8] = NCI Yeast Anticancer Drug Screen. Data for the sgs1 mgt1 strain (AID 161);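 note: 0% = growth of cultures given vehicle only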; settings: S. cerevisiae sgs1 mgt1 strain, stronger effect = higher value
# In short: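 Inhibition of yeast growth, normalised to vehicle-treated controls, is reported for a strain bearing genetic alterations in DNA damage repair.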
# [9] = NCI Yeast Anticancer Drug Screen. Data for the CLN2oe strain (AID 163);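 note: 0% = growth of vehicle-only control cultures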; settings: S. cerevisiae CLN2oe strain, stronger effect = higher value
# In short: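 Inhibition relative to vehicle-treated yeast is reported. Cells: strain with genetic alteration in cell-cycle control, grown with compound.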
# [10] = NCI Yeast Anticancer Drug Screen. Data for the cln2 rad14 strain (AID 165);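 note: 0% = growth equal to vehicle treated cultures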; settings: S. cerevisiae cln2 rad14 strain, stronger effect = higher value
# In short: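 Each compound was tested on cln2 rad14 yeast. Inhibition of growth was calculated against vehicle-exposed controls.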
# [11] = NCI Yeast Anticancer Drug Screen. Data for the bub3 strain (AID 167); settings: S. cerevisiae bub3 mutant strain, stronger effect = higher value
# In short: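 Readout: yeast growth inhibition, expressed relative to vehicle-only wells. The test organism is a mutant strain from a panel with lesions in DNA repair or checkpoint genes.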
# [12] = NCI Yeast Anticancer Drug Screen. Data for the wt2 strain (AID 169);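 note: 0% = growth of vehicle-treated yeast cultures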; settings: S. cerevisiae wt2 strain growth inhibition, stronger effect = higher value
# In short: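 Inhibition of yeast growth was determined after compound treatment, normalised to controls receiving only vehicle.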
# [13] = NCI Yeast Anticancer Drug Screen. Data for the mlh1 strain (AID 171);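 note: 0% = growth of vehicle-treated control cultures of the same strain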; settings: S. cerevisiae mlh1 strain growth inhibition, stronger effect = higher value
# In short: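 Vehicle-normalised growth inhibition of a repair- or checkpoint-altered yeast strain following compound treatment.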
# [14] = NCI Yeast Anticancer Drug Screen. Data for the sgs1 strain (AID 173);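 note: 0% = growth of vehicle-only control cultures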; settings: S. cerevisiae sgs1 mutant, stronger effect = higher value
# In short: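 Screen format: yeast with repair or checkpoint alterations, compound exposure, growth read relative to vehicle.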
# [15] = NCI Yeast Anticancer Drug Screen. Data for the mlh1 rad18 strain (AID 175); settings: S. cerevisiae mlh1 rad18 strain growth inhibition, stronger effect = higher value
# In short: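 Vehicle-treated cultures served as the reference for growth inhibition in a yeast strain carrying DNA damage repair alterations exposed to each compound.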
# [16] = NCI Yeast Anticancer Drug Screen. Data for the rad18 strain (AID 177); settings: S. cerevisiae rad18 mutant growth inhibition, stronger effect = higher value
# In short: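 Test articles were incubated with altered yeast defective in DNA damage repair. Results are given as inhibition of growth versus vehicle.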
# [17] = at 5.0 µM (retest, dose inferred, filed as 0.5)
# [18] = at 50.0 µM (retest, dose inferred, filed as 5.0)
structure (smiles),measurement,setting,value
COc1cc2oc3ccccc3c(=O)c2cc1CSc1ccccc1N,growth inhibition,[1]; at 1.2 µM,-1%
same,growth inhibition,[1]; at 3.7 µM,1%
same,growth inhibition,[1]; at 11.0 µM,1%
same,growth inhibition,[1]; at 33.0 µM,8%
same,growth inhibition,[1]; at 100.0 µM,8%
same,growth inhibition,[2]; at 1.2 µM,-1%
same,growth inhibition,[2]; at 3.7 µM,-1%
same,growth inhibition,[2]; at 11.0 µM,-1%
same,growth inhibition,[2]; at 33.0 µM,-2%
same,growth inhibition,[2]; at 100.0 µM,0%
same,growth inhibition,[3]; at 1.2 µM,-5%
same,growth inhibition,[3]; at 3.7 µM,1%
same,growth inhibition,[3]; at 11.0 µM,4%
same,growth inhibition,[3]; at 33.0 µM,14%
same,growth inhibition,[3]; at 100.0 µM,16%
same,growth inhibition,[4]; at 1.2 µM,1%
same,growth inhibition,[4]; at 3.7 µM,0%
same,growth inhibition,[4]; at 11.0 µM,-2%
same,growth inhibition,[4]; at 33.0 µM,-2%
same,growth inhibition,[4]; at 100.0 µM,6%
same,growth inhibition,[5]; at 1.2 µM,0%
same,growth inhibition,[5]; at 3.7 µM,0%
same,growth inhibition,[5]; [17],9%
same,growth inhibition,[5]; at 11.0 µM,1%
same,growth inhibition,[5]; at 33.0 µM,6%
same,growth inhibition,[5]; [18],26%
same,growth inhibition,[5]; at 50.0 µM,44.9%
same,growth inhibition,[5]; at 100.0 µM,7%
same,growth inhibition,[6]; at 1.2 µM,-2%
same,growth inhibition,[6]; at 3.7 µM,-1%
same,growth inhibition,[6]; [17],8%
same,growth inhibition,[6]; at 11.0 µM,-1%
same,growth inhibition,[6]; at 33.0 µM,2%
same,growth inhibition,[6]; [18],8%
same,growth inhibition,[6]; at 50.0 µM,-19.2%
same,growth inhibition,[6]; at 100.0 µM,15%
same,growth inhibition,[7]; at 1.2 µM,0%
same,growth inhibition,[7]; at 3.7 µM,-6%
same,growth inhibition,[7]; at 11.0 µM,-5%
same,growth inhibition,[7]; at 33.0 µM,-18%
same,growth inhibition,[7]; at 100.0 µM,-16%
same,growth inhibition,[8]; [17],3%
same,growth inhibition,[8]; [18],48%
same,growth inhibition,[8]; at 50.0 µM,39.8%
same,growth inhibition,[9]; at 1.2 µM,-4%
same,growth inhibition,[9]; at 3.7 µM,3%
same,growth inhibition,[9]; at 11.0 µM,-1%
same,growth inhibition,[9]; at 33.0 µM,2%
same,growth inhibition,[9]; at 100.0 µM,3%
same,growth inhibition,[10]; [17],2%
same,growth inhibition,[10]; [18],34%
same,growth inhibition,[10]; at 50.0 µM,27.5%
same,growth inhibition,[11]; at 1.2 µM,-1%
same,growth inhibition,[11]; at 3.7 µM,2%
same,growth inhibition,[11]; [17],4%
same,growth inhibition,[11]; at 11.0 µM,35%
same,growth inhibition,[11]; at 33.0 µM,54%
same,growth inhibition,[11]; [18],71% (active)
same,growth inhibition,[11]; at 50.0 µM,72.4% (active)
same,growth inhibition,[11]; at 100.0 µM,74% (active)
same,growth inhibition,[12]; at 1.2 µM,-1%
same,growth inhibition,[12]; at 3.7 µM,-2%
same,growth inhibition,[12]; at 11.0 µM,-2%
same,growth inhibition,[12]; at 33.0 µM,3%
same,growth inhibition,[12]; at 100.0 µM,7%
same,growth inhibition,[13]; at 1.2 µM,-5%
same,growth inhibition,[13]; at 3.7 µM,0%
same,growth inhibition,[13]; at 11.0 µM,-1%
same,growth inhibition,[13]; at 33.0 µM,2%
same,growth inhibition,[13]; at 100.0 µM,-7%
same,growth inhibition,[14]; at 1.2 µM,1%
same,growth inhibition,[14]; at 3.7 µM,1%
same,growth inhibition,[14]; at 11.0 µM,5%
same,growth inhibition,[14]; at 33.0 µM,15%
same,growth inhibition,[14]; at 100.0 µM,20%
same,growth inhibition,[15]; [17],15%
same,growth inhibition,[15]; [18],31%
same,growth inhibition,[15]; at 50.0 µM,39.9%
CCN(CC)CCNc1ccc2ncn3c4ccc(O)cc4c(=O)c1c23,growth inhibition,[1]; at 1.2 µM,9%
same,growth inhibition,[1]; at 3.7 µM,28%
same,growth inhibition,[1]; at 11.0 µM,56%
same,growth inhibition,[1]; at 33.0 µM,75% (active)
same,growth inhibition,[1]; at 100.0 µM,85% (active)
same,growth inhibition,[2]; at 1.2 µM,0%
same,growth inhibition,[2]; at 3.7 µM,-2%
same,growth inhibition,[2]; at 11.0 µM,-4%
same,growth inhibition,[2]; at 33.0 µM,-2%
same,growth inhibition,[2]; at 100.0 µM,1%
same,growth inhibition,[3]; at 1.2 µM,-1%
same,growth inhibition,[3]; at 3.7 µM,6%
same,growth inhibition,[3]; at 11.0 µM,13%
same,growth inhibition,[3]; at 33.0 µM,26%
same,growth inhibition,[3]; at 100.0 µM,39%
same,growth inhibition,[4]; at 1.2 µM,-3%
same,growth inhibition,[4]; at 3.7 µM,-6%
same,growth inhibition,[4]; at 11.0 µM,-1%
same,growth inhibition,[4]; at 33.0 µM,1%
same,growth inhibition,[4]; at 100.0 µM,1%
same,growth inhibition,[5]; at 1.2 µM,13%
same,growth inhibition,[5]; at 3.7 µM,32%
same,growth inhibition,[5]; [17],65%
same,growth inhibition,[5]; at 11.0 µM,65%
same,growth inhibition,[5]; at 33.0 µM,81% (active)
same,growth inhibition,[5]; [18],65%
same,growth inhibition,[5]; at 50.0 µM,-6.6%
same,growth inhibition,[5]; at 100.0 µM,87% (active)
same,growth inhibition,[6]; at 1.2 µM,-3%
same,growth inhibition,[6]; at 3.7 µM,-3%
same,growth inhibition,[6]; [17],18%
same,growth inhibition,[6]; at 11.0 µM,-2%
same,growth inhibition,[6]; at 33.0 µM,4%
same,growth inhibition,[6]; [18],18%
same,growth inhibition,[6]; at 50.0 µM,3.05%
same,growth inhibition,[6]; at 100.0 µM,22%
same,growth inhibition,[7]; at 1.2 µM,2%
same,growth inhibition,[7]; at 3.7 µM,-1%
same,growth inhibition,[7]; at 11.0 µM,3%
same,growth inhibition,[7]; at 33.0 µM,3%
same,growth inhibition,[7]; at 100.0 µM,6%
same,growth inhibition,[8]; [17],13%
same,growth inhibition,[8]; [18],13%
same,growth inhibition,[8]; at 50.0 µM,-33.6%
same,growth inhibition,[9]; at 1.2 µM,-4%
same,growth inhibition,[9]; at 3.7 µM,1%
same,growth inhibition,[9]; at 11.0 µM,0%
same,growth inhibition,[9]; at 33.0 µM,2%
same,growth inhibition,[9]; at 100.0 µM,-1%
same,growth inhibition,[10]; [17],18%
same,growth inhibition,[10]; [18],18%
same,growth inhibition,[10]; at 50.0 µM,19.9%
same,growth inhibition,[11]; at 1.2 µM,-7%
same,growth inhibition,[11]; at 3.7 µM,-9%
same,growth inhibition,[11]; [17],30%
same,growth inhibition,[11]; at 11.0 µM,3%
same,growth inhibition,[11]; at 33.0 µM,4%
same,growth inhibition,[11]; [18],30%
same,growth inhibition,[11]; at 50.0 µM,8.45%
same,growth inhibition,[11]; at 100.0 µM,-11%
same,growth inhibition,[12]; at 1.2 µM,-1%
same,growth inhibition,[12]; at 3.7 µM,1%
same,growth inhibition,[12]; at 11.0 µM,-3%
same,growth inhibition,[12]; at 33.0 µM,1%
same,growth inhibition,[12]; at 100.0 µM,-2%
same,growth inhibition,[13]; at 1.2 µM,-5%
same,growth inhibition,[13]; at 3.7 µM,-4%
same,growth inhibition,[13]; at 11.0 µM,-2%
same,growth inhibition,[13]; at 33.0 µM,-5%
same,growth inhibition,[13]; at 100.0 µM,10%
same,growth inhibition,[14]; at 1.2 µM,-4%
same,growth inhibition,[14]; at 3.7 µM,-6%
same,growth inhibition,[14]; at 11.0 µM,-6%
same,growth inhibition,[14]; at 33.0 µM,-4%
same,growth inhibition,[14]; at 100.0 µM,-1%
same,growth inhibition,[15]; [17],25%
same,growth inhibition,[15]; [18],25%
same,growth inhibition,[15]; at 50.0 µM,64.7%
same,growth inhibition,[16]; at 1.2 µM,0%
same,growth inhibition,[16]; at 3.7 µM,-4%
same,growth inhibition,[16]; at 11.0 µM,-11%
same,growth inhibition,[16]; at 33.0 µM,-8%
same,growth inhibition,[16]; at 100.0 µM,-14%
